Screens deposited in PubChem by The Scripps Research Institute Molecular Screening Center.
TEAD-YAP block = TEAD-YAP interaction inhibition. hit rate 1.4% among 640,000. HEK-TIYL cells, TEAD-Gal4/YAP UAS-luciferase luminescence. AID 1259422. inhibition, % at 9.12 µM; in the data active means inhibition above about 32%
GPR151 activ = activates the human receptor GPR151; Q8TDV0; PathHunter beta-arrestin GPR151 cells, luminescence; activation, % at 11.2 µM; hit rate 1% among 650,000; AID 1508602; in the data active means activation above about 4.9%
Target sequence (Q8TDV0 whole entry, looked up): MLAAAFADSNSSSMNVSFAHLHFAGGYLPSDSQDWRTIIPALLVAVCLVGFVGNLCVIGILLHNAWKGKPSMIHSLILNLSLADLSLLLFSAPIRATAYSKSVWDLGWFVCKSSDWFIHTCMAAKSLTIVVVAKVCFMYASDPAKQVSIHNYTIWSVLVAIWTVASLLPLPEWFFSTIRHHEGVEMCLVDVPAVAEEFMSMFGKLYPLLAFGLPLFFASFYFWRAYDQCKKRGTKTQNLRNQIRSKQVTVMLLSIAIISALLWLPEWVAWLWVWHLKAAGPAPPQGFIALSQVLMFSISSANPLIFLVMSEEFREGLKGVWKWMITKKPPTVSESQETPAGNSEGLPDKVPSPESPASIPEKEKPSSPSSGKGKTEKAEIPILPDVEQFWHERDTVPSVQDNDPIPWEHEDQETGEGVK
MITF inh = blocks human microphthalmia-associated transcription factor | AlphaScreen MITF homodimerization, bead proximity signal | O75030 | hit rate 0.91% among 650,000 | inhibition, % at 2.6 µM | AID 1259374; in the data active means inhibition above about 50%
FBW7 act = human FBW7 E3 ligase activation, primary screen; Q969H0; AlphaScreen FBW7–phospho-cyclin E peptide binding, activator screen; normalized activity (activation), % at 26.1 µM; hit rate 0.13% among 650,000; AID 1259310; in the data active means normalized activity above about 1.9%;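 further: purified mutant Fbw7 with reduced substrate affinity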
MITF inh conf = human MITF inhibition, confirmation; inhibition, % at 2.6 µM; hit rate 16% among 4,700; shares compounds with MITF inh; AlphaScreen MITF homodimerization, biotin/His-MITF beads;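 active means inhibition above a cutoff derived from the DMSO control wells, cut at about 28% in these data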;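 further: inhibitors lower the bead chemiluminescence by keeping MITF from dimerizing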
AS interf DR = optically interferes with AlphaScreen signal in dose response. shares compounds with MITF inh. AlphaScreen optical interference counterscreen, cell-free. IC50, µM. hit rate 6% among 480. AID 1259373; call rule not given here
AS interf ctr = counter-screen: compounds optically interfering with AlphaScreen | shares compounds with MITF inh | LysRS AlphaScreen counterscreen, signal interference, triplicate | inhibition, % at 2.6 µM | hit rate 7.6% among 4,700 | AID 1259376;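 active means inhibition above a cutoff derived from the DMSO control wells, cut at about 30% in these data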
Numbers stand for hits; i = inactive; nt = no result shown; ! = not active in a repeat. The list is not random: actives were taken first. Their share in the collection is about 3.5%.

SMILES | TEAD-YAP block | GPR151 activ | MITF inh | FBW7 act | MITF inh conf | AS interf ctr | others
O=C(NCc1ccco1)c1ccc(CS(=O)c2ccc(Br)cc2)o1 (stereo not given) | i | i | 77 | i | i | i
Cc1ccc(C(=O)NCC2CC(Cc3ccc(F)cc3)=NO2)cc1C (stereo not given) | i | i | i | i | nt | nt
Cc1ccc(N(CC(=O)NC2CC3CCC2C3)S(C)(=O)=O)cc1Cl (stereo not given) | i | i | i | i | nt | nt
O=C(CNCc1ccccc1Cl)Nc1ccccc1N1CCCCC1 | i | i | 62 | i | i | i
Nc1ccc(O)c(C(=O)O)c1 | i | i | 74.7! | i | 81.8 | i | AS interf DR=i
COc1ccc(CN2CCN(Cc3ccc(Cl)cc3)CC2)c(OC)c1 | i | i | 61.0 | i | i | i
CNc1ccc(Cl)c2c1C(=O)c1ccccc1C2=O | i | i | i | i | nt | nt
CCCCOc1ccc(C(=O)Nc2nc(-c3ccc(OC)c(C)c3)cs2)cc1 | i | i | 64.1 | i | i | i
Cc1ccc(OCCn2ccnc2)c(C)c1 | i | i | i | i | nt | nt
CCCCNCCOCCOc1ccc(C)c(C)c1 | i | i | 60.9 | i | i | i
CCS(=O)(=O)N1CCCC(C(=O)N2CCc3ccccc3C2)C1 (stereo not given) | i | i | i | i | nt | nt
CCC(CC)N1CCN(Cc2ccco2)CC1 | i | i | 52.8 | i | i | i
COC(CNc1cc(-c2ccccc2)nc(-c2ccncc2)n1)OC | i | i | i | i | nt | nt
COCCn1c(Cc2cccn2C)nnc1SCC(=O)Nc1cc(Cl)ccc1OC | i | i | i | i | nt | nt
CCN(CC)CCN(C)Cc1ccc(F)cc1F | i | i | 57 | i | i | i
COC(=O)C1=CN(c2ccc(C)c(Cl)c2)C=C(C(=O)OC)C1c1cccs1 | i | i | 57 | i | i | i
O=C1N[C@@H](Cc2ccc(O)cc2)C(=O)N2CCN(C(=O)NCc3ccccc3)C[C@H]12 | i | i | 63.6 | i | 69.0 | i | AS interf DR=i
CCCCOc1ccc(CN2CCN(CCOCCO)CC2)cc1 | i | i | 76 | i | i | i
Cc1ccc(N2C(=O)/C(=C/c3ccco3)C(=O)NC2=S)cc1 | i | i | i | i | nt | nt
Cc1ccccc1C(=O)Nc1ccc2oc(-c3cc(Br)ccc3Cl)nc2c1 | i | i | i | i | nt | nt
COc1cc(CN2CCN(C/C=C/c3ccccc3)CC2)cc(OC)c1OC | i | i | 67 | i | i | i
CCC(=O)N[C@@H]1c2ccccc2C2(CCN(Cc3ccn[nH]3)CC2)[C@H]1OC | i | i | i | i | nt | nt
COc1cc(OC)c(OC)cc1CN1CCN(Cc2c[nH]c3ccccc23)CC1 | i | i | 55.3 | i | i | i
CN1CCN(CCCOc2ccc(OCc3ccccc3)cc2)CC1 | i | i | 59 | i | i | i
O=C(c1ccccc1[N+](=O)[O-])N(Cc1cccnc1)c1nc2ccc(F)cc2s1 | i | i | i | i | nt | nt
SMILES | TEAD-YAP block | GPR151 activ | MITF inh | FBW7 act | MITF inh conf | AS interf ctr | others
CC1(c2ccccc2Br)NC(=O)NC1=O (stereo not given) | i | i | i | i | nt | nt
NC(=O)c1ccsc1NC(=O)c1ccccc1F | i | i | i | i | nt | nt
O=C(/C=C/c1ccco1)C1=C(O)C(=O)N(CCCN2CCOCC2)C1c1ccco1 (stereo not given) | i | i | 79 | i | 60 | i | AS interf DR=i
C/C(=C\CO)CC[C@H](C)CCC[C@H](C)CCCC(C)C | i | i | 105 | i | i | i
O=C(CN1C(=O)NC2(CCCCCC2)C1=O)NC(=O)NCc1ccco1 | i | i | 70 | i | 71 | i | AS interf DR=i
COc1cccc(CN2CCCC(C(=O)NN)C2)c1OC (stereo not given) | i | i | 55 | i | i | i
COc1ccc(CN2CCN(Cc3ccc(SC)cc3)CC2)cc1OCc1ccccc1 | i | i | 55 | i | i | i
O=C(CNCCc1ccccc1)Nc1ccccc1N1CCOCC1 | i | i | 51.1 | i | i | i
O=C1N[C@H](Cc2ccc(O)cc2)C(=O)N2CCN(C(=O)NC3CCCCC3)C[C@H]12 | i | i | 76 | i | 70 | i | AS interf DR=i
CN(c1ccccc1)S(=O)(=O)c1ccc(/C(O)=C(\C#N)c2nc3ccccc3n2C)cc1 | i | i | 61.7 | i | i | i
O=C(COc1ccccc1)Nc1ccc(N2CCC(NCCN3CCNC3=O)CC2)cc1 | i | i | i | i | nt | nt
COCc1ccc(-c2ccc(S(=O)(=O)C3CCNCC3)cc2)cc1 | i | i | i | i | nt | nt
O=C(O)c1cccc(S(=O)(=O)N2CCC(c3nc4ccc(Cl)cc4[nH]3)CC2)c1 | i | i | 69.1 | i | i | i
C=CCNC(=S)NNC(=S)N=P(N1CCOCC1)(N1CCOCC1)C(C)(C)C | i | i | i | i | nt | nt
COCCCNCCCCOc1ccc(OCc2ccccc2)cc1 | i | i | 53 | i | i | i
CCc1sc(NC(=O)COc2ccccc2)nc1-c1ccc2c(c1)CCN2C(C)=O | i | i | i | i | nt | nt
COCCCNC(=O)/C(C#N)=C/c1ccc(OCC(=O)O)c(OC)c1 | i | i | 62 | i | 35 | i | AS interf DR=i
COC(=O)c1c(NC(=S)N2CCN(C(=O)C3CCCO3)CC2)sc2c1CCC2 (stereo not given) | i | i | i | i | nt | nt
O=P(O)(O)C(Sc1ccc(Cl)cc1)P(=O)(O)O | nt | i | 96 | i | 106 | i | AS interf DR=i
COc1ccc(-n2cccc2/C=C2\NC(=O)N(CC(=O)Nc3ccccc3)C2=O)cc1 | i | i | i | i | nt | nt
Cn1/c(=N/N=C/c2ccc(C(=O)O)cc2)sc2ccccc21 | i | i | i | i | nt | nt
O=[N+]([O-])c1ccc(S(=O)(=O)Nc2cccc(C(F)(F)F)c2)cc1 | i | i | i | i | nt | nt
Oc1c(C2CCCCC2)cccc1C1CCCCC1 | i | i | 60 | i | i | i
COCCNCC(=O)Nc1nc(C)cs1 | i | i | 70 | i | i | i
COP(=O)(OC)c1nc(Cc2ccc(Cl)cc2)oc1NCc1ccc(F)cc1 | i | i | i | i | nt | nt
SMILES | TEAD-YAP block | GPR151 activ | MITF inh | FBW7 act | MITF inh conf | AS interf ctr | others
Cc1ccc(NC(=O)CC2NCCNC2=O)cc1C (stereo not given) | i | i | 72 | i | i | i
CCOC(=O)N1CCN(c2c(NC3CCCCC3)c(=O)c2=O)CC1 | i | i | i | i | nt | nt
CCC(C)NCCOCCOc1ccc(Br)cc1 (stereo not given) | i | i | i | i | nt | nt
O=C(CCN1C(=O)C2C3C=CC(C3)C2C1=O)N1CCN(c2ccccc2Cl)CC1 (stereo not given) | i | i | i | i | nt | nt
COc1cc(C2NC(=O)NC(C)=C2C(=O)OCCOc2ccccc2)cc(Cl)c1O (stereo not given) | i | i | i | i | nt | nt
COc1cc(CN2CCN(Cc3ccc(OC)cc3OC)CC2)cc(OC)c1 | i | i | 70.5 | i | i | i
CN(C)c1ccc(/C=C/c2ccc([N+](=O)[O-])cc2)cc1 | i | i | i | i | nt | nt
Cc1cnc(N2CCc3ccccc3C2)nc1NC1CCN(Cc2ccccc2)CC1 | i | i | i | i | nt | nt
O=C(NC1CCCCC1)c1ccc2c(=O)n(-c3ccc(F)c(Cl)c3)c(=S)[nH]c2c1 | i | i | i | i | nt | nt
